# Experimental data as given in the supplement of paper PMC7411054.
# Counter-ions that a name gives are not always drawn.
# What was measured:
# Conditions in all cases: treatment time: 24 h
# HepG2-ACTB-RAB5A = assay: lowest phenotypically active concentration; higher = less potent
# Method in brief: (§1)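 Cells from fifteen gene-edited reporter lines (A549, HepG2 and WPMY1) were treated for 24 h at 0.3, 1, 3 or 9 µM and imaged live, four wells per condition. Features were normalised per well to solvent control wells. A condition deviated if ≥3 of 4 wells passed the 95th percentile of control Euclidean distances and was reproducible if its median replicate Pearson correlation beat the 95th percentile of non-replicates; phenotypic activity needed both.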
# HepG2-CANX-COX4 = assay: as above
# Method in brief: as §1
# HepG2-TP53BP1-CLTA = assay: as above
# Method in brief: as §1
# HepG2-TUBA1B-RELA = assay: as above
# Method in brief: as §1
# WPMY1-ACTB-RAB5A [1] = assay: as above
# Method in brief: as §1
# WPMY1-CANX-COX4 = assay: as above
# Method in brief: as §1
# WPMY1-GM130-SQSTM1 = assay: as above
# Method in brief: as §1
# WPMY1-TP53BP1-CLTA = assay: as above
# Method in brief: as §1
# WPMY1-TUBA1B-RELA = assay: as above
# Method in brief: as §1
# WPMY1-ACTB-RAB5A [2] = assay: phenotypically active (imaging signature differs from DMSO and reproducible) at any of 0.3-9 uM (binary (1 = active, 0 = inactive)); higher = active
# Method in brief: as §1
SMILES,lowest phenotypically active concentration (HepG2-ACTB-RAB5A) [µM],lowest phenotypically active concentration (HepG2-CANX-COX4) [µM],lowest phenotypically active concentration (HepG2-TP53BP1-CLTA) [µM],lowest phenotypically active concentration (HepG2-TUBA1B-RELA) [µM],lowest phenotypically active concentration (WPMY1-ACTB-RAB5A [1]) [µM],lowest phenotypically active concentration (WPMY1-CANX-COX4) [µM],lowest phenotypically active concentration (WPMY1-GM130-SQSTM1) [µM],lowest phenotypically active concentration (WPMY1-TP53BP1-CLTA) [µM],lowest phenotypically active concentration (WPMY1-TUBA1B-RELA) [µM],phenotypically active (WPMY1-ACTB-RAB5A [2])
CCOC(=O)CCNc1cc(N2CCc3ccccc3CC2)nc(-c2ccccn2)n1,3,3,3,3,9,9,3,3,9,1 (active)
Clc1ccc(C2(c3ccc(-c4cn[nH]c4)cc3)CCNCC2)cc1,≤ 0.3,≤ 0.3,≤ 0.3,≤ 0.3,≤ 0.3,≤ 0.3,≤ 0.3,1,≤ 0.3,1 (active)
COc1c(C)cnc(Cn2cnc3c(Cl)nc(N)nc32)c1C,≤ 0.3,≤ 0.3,≤ 0.3,≤ 0.3,≤ 0.3,≤ 0.3,≤ 0.3,≤ 0.3,≤ 0.3,1 (active)
O=C(CCCCSc1nc(-c2ccc(-c3ccccc3)cc2)cc(=O)[nH]1)NO,≤ 0.3,≤ 0.3,≤ 0.3,≤ 0.3,≤ 0.3,≤ 0.3,≤ 0.3,≤ 0.3,≤ 0.3,1 (active)
Oc1cccc(Nc2ccnc3cc(-c4cccc(CN5CCOCC5)c4)sc23)c1 [LCB 03-0110 dihydrochloride],1,1,3,1,3,3,3,3,3,1 (active)
COc1ccc2[nH]c(C(=O)c3ccccc3)cc2c1,≤ 0.3,≤ 0.3,≤ 0.3,≤ 0.3,≤ 0.3,3,≤ 0.3,≤ 0.3,≤ 0.3,1 (active)
Cc1c[nH]c2nccc(Oc3c(F)cc(Nc4cc(Cl)nc(N)n4)cc3F)c12,≤ 0.3,≤ 0.3,≤ 0.3,≤ 0.3,≤ 0.3,≤ 0.3,≤ 0.3,1,≤ 0.3,1 (active)
CCC(=O)N1CCN(c2ccc(-n3c(=O)ccc4cnc5ccc(-c6cnc7ccccc7c6)cc5c43)cc2C(F)(F)F)CC1 [Torin 1],≤ 0.3,≤ 0.3,≤ 0.3,≤ 0.3,≤ 0.3,≤ 0.3,≤ 0.3,≤ 0.3,≤ 0.3,1 (active)
COc1cc2nc(N3CCCN(C)CC3)nc(NC3CCN(Cc4ccccc4)CC3)c2cc1OC,≤ 0.3,1,1,≤ 0.3,1,1,≤ 0.3,1,1,1 (active)
Nc1ccc(-c2cccc3c(=O)cc(N4CCOCC4)oc23)cc1,3,9,9,9,3,3,3,9,9,1 (active)
O=C(NCc1cccc(O)c1)Nc1nc(-c2ccncc2)cs1 [RKI 1447 dihydrochloride],≤ 0.3,≤ 0.3,≤ 0.3,≤ 0.3,≤ 0.3,≤ 0.3,≤ 0.3,≤ 0.3,≤ 0.3,1 (active)
NC(=O)Nc1cc(-c2cccc(F)c2)sc1C(=O)N[C@H]1CCCNC1 [AZD 7762 hydrochloride],≤ 0.3,1,≤ 0.3,≤ 0.3,≤ 0.3,≤ 0.3,1,≤ 0.3,≤ 0.3,1 (active)
COc1cc(N2CCC(N3CCN(C)CC3)CC2)ccc1Nc1ncnc(Nc2ccccc2S(=O)(=O)C(C)C)n1,9,3,9,9,9,3,9,9,9,1 (active)
CO[C@H]1C=CC=C(C)C(=O)NC2=CC(=O)C(NCCN(C)C)=C(C[C@@H](C)C[C@H](OC)[C@H](O)[C@@H](C)C=C(C)[C@@H]1OC(N)=O)C2=O [17-DMAG hydrochloride],≤ 0.3,≤ 0.3,≤ 0.3,≤ 0.3,≤ 0.3,≤ 0.3,≤ 0.3,≤ 0.3,≤ 0.3,1 (active)
O=C1Cc2c([nH]c3ccc(Br)cc23)-c2ccccc2N1 [Kenpaullone],3,1,3,1,1,1,1,1,3,1 (active)
CNC(=O)c1ccccc1Sc1ccc2c(/C=C/c3ccccn3)n[nH]c2c1 [Axitinib],3,3,3,3,9,9,3,3,3,1 (active)
CC1(C)CC(=O)C2=C(C1)NC(=S)NC2c1cccc(O)c1 (stereo not given) [Dimethylenastron],1,1,1,1,1,3,1,1,1,1 (active)
CCC1=C[C@@H]2CN(C1)Cc1c([nH]c3ccccc13)[C@@](C(=O)OC)(c1cc3c(cc1OC)N(C)[C@H]1[C@@](O)(C(=O)OC)[C@H](OC(C)=O)[C@]4(CC)C=CCN5CC[C@]31[C@@H]54)C2 [vinorelbine],≤ 0.3,≤ 0.3,≤ 0.3,≤ 0.3,≤ 0.3,≤ 0.3,≤ 0.3,≤ 0.3,≤ 0.3,1 (active)
CN(C)C1CCN(C(=O)c2ccc(NC(=O)Nc3ccc(-c4nc(N5CCOCC5)nc(N5CCOCC5)n4)cc3)cc2)CC1,≤ 0.3,≤ 0.3,≤ 0.3,≤ 0.3,≤ 0.3,≤ 0.3,≤ 0.3,≤ 0.3,≤ 0.3,1 (active)
